Test results taken from the supplement of paper PMC7801607.

How the values were obtained:
CHO = assay: % viability of CHO cells (MTT); higher = less toxic; settings: 48 h
Method in brief: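 CHO cells were plated at 10^6 cells/well in 200 µL and allowed to attach overnight. Fresh medium with compound at 2 or 20 µM then replaced the old medium for 48 h. Percent viability, relative to untreated cells, came from a colorimetric tetrazolium (MTT) readout.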

HepG2-A16-CD81 = assay: % inhibition of HepG2 viability (CellTiter-Glo); higher = more toxic; settings: 5 µM
[1] = tested on: Plasmodium falciparum NF54 stage IV/V gametocytes; assay: % inhibition of gametocyte viability (PrestoBlue); higher = more inhibition; settings: 48 h
Method in brief: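 In a single run, percent inhibition of gametocyte viability was calculated relative to vehicle and kill controls. The wells held 100 µL of Stage IV/V NF54 gametocytes at 2% gametocytaemia and 5% haematocrit, with compound at 1 or 5 µM. Plates stood at 37 °C in hypoxic conditions for 48 h. After that, 10 µL PrestoBlue was added for 2 h, and 70 µL of supernatant was transferred for fluorescence reading at 612 nm.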

[2] = tested on: Plasmodium falciparum NF54 asexual blood stage; assay: % inhibition of asexual blood stage proliferation (pLDH); higher = more inhibition; settings: 72 h
Method in brief: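 Percent inhibition of asexual proliferation, normalised to controls, was determined in a screen repeated on two separate occasions. Plasmodium falciparum NF54 ring-stage cultures (1% haematocrit, 2% parasitaemia) received compound at 2 or 20 µM and were incubated for 72 h at 37 °C under 4% CO2, 3% O2 and 93% N2. A colorimetric parasite lactate dehydrogenase readout at 620 nm gave survival.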

[3] = tested on: Plasmodium falciparum NF54 stage IV/V gametocytes; assay: % inhibition of gametocyte viability (ATP bioluminescence); higher = more inhibition; settings: 24 h
Method in brief: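 Enriched stage IV/V NF54 gametocytes were exposed to compound at 1 or 5 µM for 24 h at 37 °C in 96-well plates. Percent inhibition of gametocyte viability was derived from a bioluminescent ATP readout, normalised to controls within a single run.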

[4] = tested on: Plasmodium falciparum NF54 stage IV/V gametocytes; assay: % inhibition of gametocyte viability (luciferase reporter); higher = more inhibition; settings: 48 h
Method in brief: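 Percent inhibition was normalised to controls from a single run. Stage IV/V gametocytes of the NF54-Pfs16-GFP-Luc line, at 2% gametocytaemia and 2% haematocrit, were exposed to compound at 1 or 5 µM for 48 h at 37 °C under stationary, hypoxic conditions. Luminescence was then read from 30 µL lysate mixed with 30 µL Promega luciferin substrate on a GloMax-Multi+ reader with 10 s integration.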

[5] = tested on: Plasmodium berghei ANKA liver stage in HepG2-A16-CD81; assay: % inhibition of liver stage parasite viability (luciferase); higher = more inhibition; settings: 5 µM; 48 h
Method: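 Single-concentration screen of the MMV Pandemic Response Box. P. falciparum NF54 asexual blood stages: pLDH assay, 72 h at 37 °C, 2 and 20 µM, n=2. Stage IV/V gametocytes (NF54): luciferase reporter (NF54-Pfs16-GFP-Luc, 48 h), ATP bioluminescence (24 h) and PrestoBlue (48 h) at 1 and 5 µM, n=1. P. berghei liver stage (luciferase in HepG2-A16-CD81, 48 h post infection) at 5 µM, n=4. All normalised to DMSO and kill controls as % inhibition.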
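Wherever % inhibition of HepG2 viability (CellTiter-Glo) is given: HepG2-A16-CD81 hepatoma cells plated as in the liver-stage assay but without sporozoites, with DMSO wells as negative and 25 µM puromycin as positive control.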

Row | Compound | % viability of CHO cells (CHO; 2 µM) [%] | % viability of CHO cells (CHO; 20 µM) [%] | % inhibition of HepG2 viability (HepG2-A16-CD81) [%] | % inhibition of gametocyte viability ([1]; 1 µM) [%] | % inhibition of gametocyte viability ([1]; 5 µM) [%] | % inhibition of asexual blood stage proliferation ([2]; 2 µM) [%] | % inhibition of asexual blood stage proliferation ([2]; 20 µM) [%] | % inhibition of gametocyte viability ([3]; 1 µM) [%] | % inhibition of gametocyte viability ([3]; 5 µM) [%] | % inhibition of gametocyte viability ([4]; 1 µM) [%] | % inhibition of gametocyte viability ([4]; 5 µM) [%] | % inhibition of liver stage parasite viability [5] [%]
1 | O=C(CCc1ccc2c(c1)OCO2)NCc1ccc(-c2ccccc2F)cc1 | 87.7 | 94.9 | 8.8 | < 0 | < 0 | -4.07 | -11.2 | 4.23 | < 0 | < 0 | < 0 | 43.9
2 | CONC(=N)c1ccc(-c2ccc(-c3ccc(C(=N)NOC)cc3)o2)cc1 | 111 | 121 | 2.49 | 11.8 | 9.28 | -3.01 | 1.5 | 0.615 | < 0 | < 0 | < 0 | 4.65
3 | C[C@@H](NC(=O)c1ccccc1-c1ccccc1)B(O)O | 84 | 94 | 7.46 | 10.1 | 30.5 | -8.74 | -3.48 | 3.08 | < 0 | < 0 | < 0 | 19.8
4 | O=C(/C=C\n1cnc(-c2cc(C(F)(F)F)cc(C(F)(F)F)c2)n1)NNc1ccccn1 | 117 | 91.3 | 31.8 | 10.8 | < 0 | 13.9 | 40 | < 0 | < 0 | 13.4 | < 0 | 16.2
5 | COc1cc2c(O)c3c(c(-c4ccc5c(c4)OCO5)c2cc1OC)C(=O)OC3 | 98 | 86.4 | 58.9 | 13 | 17.7 | 44.2 | 99.9 | < 0 | < 0 | < 0 | < 0 | 58.4
6 | NC(=O)c1nccn([C@@H]2O[C@H](CO)[C@@H](O)[C@H]2O)c1=O | 91.2 | 105 | 4.39 | 5.72 | 19.8 | 11.7 | 53.8 | < 0 | < 0 | 7.58 | < 0 | 14.7
7 | CCCCc1ccc(-c2nc(C)c(C(=O)OC)s2)cc1 | 113 | 102 | 0.116 | 5.41 | 22.1 | 36.8 | 59.2 | < 0 | < 0 | < 0 | < 0 | -103
8 | Nc1ccc2oc(=O)ccc2c1I | 72.9 | 60 | -2.48 | < 0 | < 0 | 29.8 | 37.3 | < 0 | < 0 | 3.24 | 2.65 | 6.97
9 | COC1CC2CCC(C)C(O)(O2)C(=O)C(=O)N2CCCCC2C(=O)OC(C(C)CC2CCC(OCCO)C(OC)C2)CC(=O)C(C)/C=C(\C)C(O)C(OC)C(=O)C(C)CC(C)/C=C/C=C/C=C/1C (stereo not drawn) | 92.8 | 106 | 1.51 | < 0 | 4.18 | 26.6 | 90.3 | 2.16 | 37.2 | 15 | 4.08 | 0.0625
